Test results as given in PubChem BioAssay (NCI).
About 79,000 compounds went through this panel and 15% of them were active in at least one assay; those are over-represented in the sample as a whole. Calls of active or inactive are those of the source. No stated cut-off is given here; in the data, active means growth inhibition above about 70%; inactive means the rest.

Experiments:
[1] = NCI Yeast Anticancer Drug Screen. Data for the rad52 strain (AID 147);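 further: 0% = growth of vehicle-treated control cultures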; conditions: S. cerevisiae rad52 mutant growth inhibition, active compounds read high
Summary of the method: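 Read-out: growth inhibition versus vehicle-treated controls. Cells were a DNA repair-deficient yeast strain treated with compounds.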

[2] = NCI Yeast Anticancer Drug Screen. Data for the wt1 strain (AID 149);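 further: 0% = growth of vehicle-treated wt1 cultures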; conditions: S. cerevisiae wt1 strain (SPY 50644) growth inhibition, active compounds read high
Summary of the method: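 Measured: growth of wt1 yeast under compound versus vehicle treatment, reported as inhibition.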

[3] = NCI Yeast Anticancer Drug Screen. Data for the mgt1 strain (AID 153); conditions: S. cerevisiae mgt1 mutant growth inhibition, active compounds read high
Summary of the method: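 mgt1 yeast grown with test compound; read-out is growth inhibition versus vehicle-treated cultures.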

[4] = NCI Yeast Anticancer Drug Screen. Data for the rad50 strain (AID 155);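 further: 0% = growth of vehicle-only cultures of the same strain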; conditions: S. cerevisiae rad50 strain growth inhibition, active compounds read high
Summary of the method: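 Growth of the mutant yeast was measured after compound exposure and referenced to vehicle-treated cultures.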

[5] = NCI Yeast Anticancer Drug Screen. Data for the mec2-1 strain (AID 157); conditions: S. cerevisiae mec2-1 strain, active compounds read high
Summary of the method: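 Yeast mec2-1 mutant treated with compound. Readout: growth inhibition vs vehicle controls.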

[6] = NCI Yeast Anticancer Drug Screen. Data for the rad14 strain (AID 159);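 further: 0% = growth of vehicle-treated control cultures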; conditions: S. cerevisiae rad14 strain growth inhibition, active compounds read high
Summary of the method: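 Here, inhibition of yeast growth was measured after compound exposure, using a strain with a genetic defect in DNA damage repair and vehicle-treated cultures as the reference.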

[7] = NCI Yeast Anticancer Drug Screen. Data for the sgs1 mgt1 strain (AID 161);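 further: 0% = growth of cultures given vehicle only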; conditions: S. cerevisiae sgs1 mgt1 strain, active compounds read high
Summary of the method: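 Read-out: growth inhibition vs vehicle controls. Cells: mutant yeast strain deficient in DNA damage repair.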

[8] = NCI Yeast Anticancer Drug Screen. Data for the CLN2oe strain (AID 163);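 further: 0% = growth of vehicle-only control cultures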; conditions: S. cerevisiae CLN2oe strain, active compounds read high
Summary of the method: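 Read-out: yeast growth inhibition, expressed relative to vehicle-only controls. The strain bears an engineered cell-cycle alteration.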

[9] = NCI Yeast Anticancer Drug Screen. Data for the cln2 rad14 strain (AID 165);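 further: 0% = growth equal to vehicle treated cultures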; conditions: S. cerevisiae cln2 rad14 strain, active compounds read high
Summary of the method: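 cln2 rad14 yeast strain; compound exposure; growth inhibition read vs vehicle controls.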

[10] = NCI Yeast Anticancer Drug Screen. Data for the bub3 strain (AID 167); conditions: S. cerevisiae bub3 mutant strain, active compounds read high
Summary of the method: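 Whole-cell yeast assay. The mutant strain was incubated with compounds, and growth inhibition was determined by comparison with vehicle-treated cells.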

[11] = NCI Yeast Anticancer Drug Screen. Data for the wt2 strain (AID 169);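 further: 0% = growth of vehicle-treated yeast cultures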; conditions: S. cerevisiae wt2 strain growth inhibition, active compounds read high
Summary of the method: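 Read-out: growth inhibition versus vehicle-treated control cultures after compound exposure of the yeast strain.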

[12] = NCI Yeast Anticancer Drug Screen. Data for the mlh1 strain (AID 171);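 further: 0% = growth of vehicle-treated control cultures of the same strain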; conditions: S. cerevisiae mlh1 strain growth inhibition, active compounds read high
Summary of the method: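 Read-out: growth inhibition versus vehicle controls. Strain: engineered yeast with a defined DNA repair or cell cycle defect, compound-treated.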

[13] = NCI Yeast Anticancer Drug Screen. Data for the sgs1 strain (AID 173);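 further: 0% = growth of vehicle-only control cultures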; conditions: S. cerevisiae sgs1 mutant, active compounds read high
Summary of the method: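 Read-out: yeast growth inhibition relative to vehicle controls, following compound exposure of a strain with a defined DNA repair/cell cycle alteration.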

[14] = NCI Yeast Anticancer Drug Screen. Data for the mlh1 rad18 strain (AID 175); conditions: S. cerevisiae mlh1 rad18 strain growth inhibition, active compounds read high
Summary of the method: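 Yeast w/ defined DNA-repair lesions; compound exposure; growth vs vehicle controls → % inhibition.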

[15] = NCI Yeast Anticancer Drug Screen. Data for the rad18 strain (AID 177); conditions: S. cerevisiae rad18 mutant growth inhibition, active compounds read high
Summary of the method: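 Readout: growth inhibition vs vehicle controls. Cells: genetically altered yeast strain, DNA repair defect.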

[16] = NCI Yeast Anticancer Drug Screen. Data for the rad50EPP+ strain (AID 151);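 further: 0% = growth of vehicle-treated control cultures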; conditions: S. cerevisiae rad50 mutant strain, active compounds read high
Summary of the method: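 Growth inhibition read against vehicle controls in rad50EPP+ yeast, a strain altered in DNA damage repair, after compound exposure.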

[17] = at 5.0 µM (retest, dose inferred, filed as 0.5)
[18] = at 50.0 µM (retest, dose inferred, filed as 5.0)

Measured: growth inhibition

CCOC(=O)C1=C(C(=O)c2ccccc2)C(c2ccccc2[N+](=O)[O-])C(C(=O)c2ccccc2)=C(C(=O)OCC)N1
active: [4]; at 50.0 µM 71.6% | [10]; [18] 86%
inactive: [1]; at 1.2 µM -2% | [1]; at 3.7 µM 0% | [1]; at 11.0 µM -1% | [1]; at 33.0 µM 1% | [1]; at 100.0 µM 11% | [2]; at 1.2 µM -2% | [2]; at 3.7 µM -1% | [2]; at 11.0 µM -1% | [2]; at 33.0 µM -1% | [2]; at 100.0 µM -4% | [3]; at 1.2 µM 0% | [3]; at 3.7 µM 1% | [3]; at 11.0 µM 0% | [3]; at 33.0 µM 1% | [3]; at 100.0 µM 35% | [4]; at 1.2 µM 0% | [4]; at 3.7 µM -1% | [4]; [17] 2% | [4]; at 11.0 µM -2% | [4]; at 33.0 µM 1% | [4]; [18] 60% | [4]; at 100.0 µM 17% | [5]; at 1.2 µM -3% | [5]; at 3.7 µM -3% | [5]; [17] -4% | [5]; at 11.0 µM -3% | [5]; at 33.0 µM -1% | [5]; [18] 20% | [5]; at 50.0 µM 18.6% | [5]; at 100.0 µM 10% | [6]; at 1.2 µM 0% | [6]; at 3.7 µM 2% | [6]; at 11.0 µM 8% | [6]; at 33.0 µM 9% | [6]; at 100.0 µM 29% | [7]; [17] 9% | [7]; [18] 16% | [7]; at 50.0 µM 41.8% | [8]; at 1.2 µM 0% | [8]; at 3.7 µM 0% | [8]; at 11.0 µM 2% | [8]; at 33.0 µM 3% | [8]; at 100.0 µM 0% | [9]; [17] 7% | [9]; [18] 39% | [9]; at 50.0 µM 16.9% | [10]; at 1.2 µM 6% | [10]; at 3.7 µM 8% | [10]; [17] 3% | [10]; at 11.0 µM 11% | [10]; at 33.0 µM 10% | [10]; at 50.0 µM 19% | [10]; at 100.0 µM 42% | [11]; at 1.2 µM -2% | [11]; at 3.7 µM -1% | [11]; at 11.0 µM -1% | [11]; at 33.0 µM 0% | [11]; at 100.0 µM 10% | [12]; at 1.2 µM -1% | [12]; at 3.7 µM -2% | [12]; at 11.0 µM -2% | [12]; at 33.0 µM 1% | [12]; at 100.0 µM 20% | [13]; at 1.2 µM -2% | [13]; at 3.7 µM 1% | [13]; at 11.0 µM 5% | [13]; at 33.0 µM 7% | [13]; at 100.0 µM 17% | [14]; [17] -21% | [14]; [18] 61% | [14]; at 50.0 µM 65.6% | [15]; at 1.2 µM 0% | [15]; at 3.7 µM 1% | [15]; at 11.0 µM 1% | [15]; at 33.0 µM 7% | [15]; at 100.0 µM 39%

S=C(N/N=C(/c1ccccc1)c1ccccn1)N1CCCCCC1
inactive: [1]; at 1.2 µM 42% | [1]; at 3.7 µM 52% | [1]; at 11.0 µM 57% | [1]; at 33.0 µM 57% | [1]; at 100.0 µM 41% | [2]; at 1.2 µM -3% | [2]; at 3.7 µM 3% | [2]; at 11.0 µM 4% | [2]; at 33.0 µM 2% | [2]; at 100.0 µM -2% | [3]; at 1.2 µM -5% | [3]; at 3.7 µM -7% | [3]; at 11.0 µM 16% | [3]; at 33.0 µM -18% | [3]; at 100.0 µM -6% | [4]; at 1.2 µM 0% | [4]; at 3.7 µM 6% | [4]; [17] 5% | [4]; at 11.0 µM -20% | [4]; at 33.0 µM 4% | [4]; at 100.0 µM 8% | [5]; at 1.2 µM 1% | [5]; at 3.7 µM 0% | [5]; [17] 24% | [5]; at 11.0 µM 4% | [5]; at 33.0 µM 1% | [5]; at 100.0 µM 4% | [6]; at 1.2 µM -5% | [6]; at 3.7 µM -4% | [6]; at 11.0 µM -4% | [6]; at 33.0 µM -5% | [6]; at 100.0 µM -1% | [8]; at 1.2 µM 5% | [8]; at 3.7 µM 0% | [8]; at 11.0 µM 4% | [8]; at 33.0 µM -4% | [8]; at 100.0 µM 7% | [9]; [17] 18% | [10]; at 1.2 µM 4% | [10]; at 3.7 µM 16% | [10]; at 11.0 µM 22% | [10]; at 33.0 µM 13% | [10]; at 100.0 µM 2% | [11]; at 1.2 µM 5% | [11]; at 3.7 µM 7% | [11]; at 11.0 µM 12% | [11]; at 33.0 µM 10% | [11]; at 100.0 µM 5% | [15]; at 1.2 µM 8% | [15]; at 3.7 µM 20% | [15]; at 11.0 µM 20% | [15]; at 33.0 µM 6% | [15]; at 100.0 µM 19%
active: [4]; [18] 96% | [4]; at 50.0 µM 76.7% | [5]; [18] 97% | [5]; at 50.0 µM 80.5% | [7]; [17] 75% | [7]; [18] 96% | [7]; at 50.0 µM 85.4% | [9]; [18] 96% | [9]; at 50.0 µM 82.5% | [10]; [17] 95% | [10]; [18] 97% | [10]; at 50.0 µM 87.8% | [14]; [17] 93% | [14]; [18] 97% | [14]; at 50.0 µM 86.2%

Clc1ccc(SC(/C=C/NNC2=NC(c3ccccc3)C(c3ccccc3)=NN2)c2ccccc2)cc1 (stereo unspecified)
active: [1]; at 100.0 µM 83% | [4]; at 50.0 µM 71.3% | [4]; at 100.0 µM 82% | [5]; at 100.0 µM 85% | [6]; at 100.0 µM 91% | [8]; at 100.0 µM 80% | [9]; at 50.0 µM 70% | [10]; at 100.0 µM 84% | [11]; at 100.0 µM 86%
inactive: [1]; at 1.2 µM 0% | [1]; at 3.7 µM 6% | [1]; at 11.0 µM 11% | [1]; at 33.0 µM 19% | [2]; at 1.2 µM 0% | [2]; at 3.7 µM -1% | [2]; at 11.0 µM -2% | [2]; at 33.0 µM -1% | [2]; at 100.0 µM 51% | [16]; at 1.2 µM 2% | [16]; at 3.7 µM 12% | [16]; at 11.0 µM 7% | [16]; at 33.0 µM 6% | [16]; at 100.0 µM 0% | [4]; at 1.2 µM 4% | [4]; at 3.7 µM 14% | [4]; [17] 48% | [4]; at 11.0 µM 14% | [4]; at 33.0 µM 47% | [4]; [18] 48% | [5]; at 1.2 µM -1% | [5]; at 3.7 µM 2% | [5]; [17] 0% | [5]; at 11.0 µM 2% | [5]; at 33.0 µM 8% | [5]; [18] 0% | [5]; at 50.0 µM 18.6% | [6]; at 1.2 µM 1% | [6]; at 3.7 µM 6% | [6]; at 11.0 µM 2% | [6]; at 33.0 µM 50% | [7]; [17] 31% | [7]; [18] 31% | [7]; at 50.0 µM 49.8% | [8]; at 1.2 µM -9% | [8]; at 3.7 µM 0% | [8]; at 11.0 µM -4% | [8]; at 33.0 µM 1% | [9]; [17] 7% | [9]; [18] 7% | [10]; at 1.2 µM -1% | [10]; at 3.7 µM -1% | [10]; [17] 5% | [10]; at 11.0 µM 0% | [10]; at 33.0 µM 37% | [10]; [18] 5% | [10]; at 50.0 µM 60.9% | [11]; at 1.2 µM 0% | [11]; at 3.7 µM 2% | [11]; at 11.0 µM 2% | [11]; at 33.0 µM 29%
